# Test results from PubChem BioAssay (Tox21).
# Unmarked numbers belong to inactive results. Results filed as inconclusive are left out. Where a call stands in place of a potency, no number is given. The source made the active and inactive calls. The call rests on the fitted dose curve; in most records, active means well fitted curve in the direction sought with a large enough effect in the repeat runs; inconclusive means weak or mixed curves; inactive means no such curve, though single readings can be large; an effect the other way counts as inactive or inconclusive.
# Assays:
# [1] = qHTS RealTime-Glo MT Cell Viability Assay in HEK293 cells - 40 hour (AID 1224874); conditions: RealTime-Glo luminescence; max response: stronger effect = lower value; further: nearly all actives have a fitted effect of over 50% in size; further: potency means the concentration at half of the fitted maximal effect
# Outline: (§1)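 Viable HEK293 cells reduce a cell-permeant prosubstrate; the product diffuses out and is consumed by NanoLuc in the medium to give light. Compounds went in after a 5 h incubation and plates were read over the treatment course.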
# [2] = A CellTox Green Cytotoxicity Assay to monitor cytotoxicity in HEK293 cells - 24 hour (AID 1224875); further: nearly all actives have a fitted effect of over 45% in size; further: potency means the concentration at half of the fitted maximal effect; on activity change: series mostly up to about 77 µM
# Outline: (§2)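 Fluorescence intensity, read at 0, 8, 16, 24, 32 and 40 h of compound treatment, reflected dye binding to DNA of dead HEK293 cells; compounds (23 nL, DMSO) were added 5 h after plating cells with reagent.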
# [3] = A CellTox Green Cytotoxicity Assay to monitor cytotoxicity in HepG2 cells - 16 hour (AID 1224876); further: nearly all actives have a fitted effect of over 45% in size; further: potency means the concentration at half of the fitted maximal effect
# Outline: (§3)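 Using 1536-well format, dye-containing HepG2 suspension was seeded, allowed 5 h at 37 C/5% CO2, dosed by pintool with compounds, positive and negative controls, and imaged for fluorescence across 40 h.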
# [4] = qHTS RealTime-Glo MT Cell Viability Assay in HepG2 cells - 32 hour (AID 1224877); further: nearly all actives have a fitted effect of over 55% in size; further: potency means the concentration at half of the fitted maximal effect
# Outline: (§4)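 HepG2 cells were seeded at 600 cells/well together with NanoLuc luciferase and a cell-permeant prosubstrate, preincubated 5 h at 37 C/5% CO2, then pin-dosed with compounds in DMSO. Nonlytic luminescence from viable cells was read at each time point.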
# [5] = A CellTox Green Cytotoxicity Assay to monitor cytotoxicity in HepG2 cells - 24 hour (AID 1224878); further: nearly all actives have a fitted effect of over 45% in size; further: potency means the concentration at half of the fitted maximal effect
# Outline: as §3
# [6] = A CellTox Green Cytotoxicity Assay to monitor cytotoxicity in HepG2 cells - 40 hour (AID 1224879); further: nearly all actives have a fitted effect of over 40% in size; further: potency means the concentration at half of the fitted maximal effect
# Outline: as §3
# [7] = qHTS RealTime-Glo MT Cell Viability Assay in HEK293 cells - 0 hour (AID 1224880); further: top concentration of the series differs between compounds; nearly all actives have a fitted effect of over 45% in size
# Outline: as §1
# [8] = A CellTox Green Cytotoxicity Assay to monitor cytotoxicity in HEK293 cells - 32 hour (AID 1224881); further: nearly all actives have a fitted effect of over 40% in size
# Outline: as §2
# [9] = A CellTox Green Cytotoxicity Assay to monitor cytotoxicity in HepG2 cells - 0 hour (AID 1224882); further: nearly all actives have a fitted effect of over 35% in size
# Outline: as §3
# [10] = A CellTox Green Cytotoxicity Assay to monitor cytotoxicity in HepG2 cells - 32 hour (AID 1224883); further: nearly all actives have a fitted effect of over 50% in size; further: potency means the concentration at half of the fitted maximal effect
# Outline: as §3
# [11] = A CellTox Green Cytotoxicity Assay to monitor cytotoxicity in HEK293 cells - 8 hour (AID 1224884); further: nearly all actives have a fitted effect of over 35% in size; further: potency means the concentration at half of the fitted maximal effect
# Outline: as §2
# [12] = qHTS RealTime-Glo MT Cell Viability Assay in HepG2 cells - 16 hour (AID 1224885); further: nearly all actives have a fitted effect of over 50% in size; further: potency means the concentration at half of the fitted maximal effect
# Outline: as §4
# [13] = qHTS RealTime-Glo MT Cell Viability Assay in HEK293 cells - 24 hour (AID 1224886); further: nearly all actives have a fitted effect of over 50% in size; further: potency means the concentration at half of the fitted maximal effect; on activity change, negative = cytotoxicity: top concentration of the series differs between compounds
# Outline: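 HEK293 cells were seeded at 600 cells/well together with NanoLuc luciferase and cell-permeant prosubstrate, preincubated 5 h at 37 C/5% CO2, then given compound in DMSO by pintool. Luminescence from viable-cell prosubstrate reduction was read repeatedly over 40 h.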
# [14] = qHTS RealTime-Glo MT Cell Viability Assay in HEK293 cells - 8 hour (AID 1224887); further: nearly all actives have a fitted effect of over 50% in size; further: potency means the concentration at half of the fitted maximal effect; on activity change, negative = cytotoxicity: top concentration of the series differs between compounds
# Outline: as §1
# [15] = A CellTox Green Cytotoxicity Assay to monitor cytotoxicity in HEK293 cells - 16 hour (AID 1224888); further: nearly all actives have a fitted effect of over 35% in size; further: potency means the concentration at half of the fitted maximal effect
# Outline: as §2
# [16] = qHTS RealTime-Glo MT Cell Viability Assay in HepG2 cells - 0 hour (AID 1224889); further: nearly all actives have a fitted effect of over 50% in size
# Outline: as §4
# [17] = A CellTox Green Cytotoxicity Assay to monitor cytotoxicity in HepG2 cells - 8 hour (AID 1224890); further: nearly all actives have a fitted effect of over 45% in size; further: potency means the concentration at half of the fitted maximal effect
# Outline: as §3
# [18] = qHTS assay to identify small molecule antagonists of the estrogen receptor alpha (ER-alpha) signaling pathway using the BG1 cell line in the presence of 0.1 nM 17-beta-estradiol - cell viability counter screen (AID 1259241); further: nearly all actives have a fitted effect of over 40% in size
# Outline: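 VM7Luc4E2 cells (endogenous full-length ER-alpha, 4xERE-luciferase), cultured 5 days in charcoal-stripped serum, exposed to compounds with 0.1 nM 17beta-estradiol (final) for 22 hr at 37C. Viability read in same wells as live-cell protease fluorescence after 30 min.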
# [19] = qHTS assay to identify small molecule antagonists of the androgen receptor (AR) signaling pathway using the MDA cell line in the presence of 0.5 nM R1881 - cell viability counter screen (AID 1259242); further: nearly all actives have a fitted effect of over 45% in size
# Outline: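 Viability of MDA-kb2 cells was multiplexed with the luciferase AR readout; after 16 hr with compounds and R1881 at 0.5 nM final, CellTiter-Fluor fluorescence was recorded.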
# [20] = molecular target: Androgen receptor (Homo sapiens) (UniProt P10275); experiment: qHTS assay to identify small molecule antagonists of the androgen receptor (AR) signaling pathway using the MDA cell line in the presence of 0.5 nM R1881 (AID 1259243); further: nearly all actives have a fitted effect of over 50% in size
# Sequence of Androgen receptor (Homo sapiens) (P10275 whole entry, looked up): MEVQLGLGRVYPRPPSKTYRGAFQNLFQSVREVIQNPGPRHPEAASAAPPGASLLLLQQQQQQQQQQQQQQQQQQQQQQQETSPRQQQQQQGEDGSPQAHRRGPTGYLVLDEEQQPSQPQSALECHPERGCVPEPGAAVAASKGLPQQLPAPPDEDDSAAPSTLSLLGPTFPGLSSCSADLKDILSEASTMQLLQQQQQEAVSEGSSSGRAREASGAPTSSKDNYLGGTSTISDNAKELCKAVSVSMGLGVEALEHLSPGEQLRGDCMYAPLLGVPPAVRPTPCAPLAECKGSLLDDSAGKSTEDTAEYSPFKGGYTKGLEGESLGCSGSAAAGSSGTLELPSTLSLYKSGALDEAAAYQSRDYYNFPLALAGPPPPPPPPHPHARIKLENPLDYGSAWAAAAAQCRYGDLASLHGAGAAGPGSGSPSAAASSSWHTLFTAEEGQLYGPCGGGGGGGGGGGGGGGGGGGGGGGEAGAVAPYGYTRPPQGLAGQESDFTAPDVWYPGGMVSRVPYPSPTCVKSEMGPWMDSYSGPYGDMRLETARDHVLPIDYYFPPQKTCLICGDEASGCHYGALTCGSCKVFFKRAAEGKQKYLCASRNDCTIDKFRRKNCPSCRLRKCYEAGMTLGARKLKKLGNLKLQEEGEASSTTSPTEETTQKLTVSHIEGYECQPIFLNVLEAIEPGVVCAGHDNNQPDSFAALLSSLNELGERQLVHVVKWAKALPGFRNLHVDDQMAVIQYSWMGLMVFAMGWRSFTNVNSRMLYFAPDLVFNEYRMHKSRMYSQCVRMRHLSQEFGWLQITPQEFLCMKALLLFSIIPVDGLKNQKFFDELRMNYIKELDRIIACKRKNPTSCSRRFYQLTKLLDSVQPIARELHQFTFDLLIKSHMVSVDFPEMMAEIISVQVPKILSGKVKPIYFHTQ
# Outline: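 Reporter cells cultured without CO2 receive test chemicals, then 0.5 nM R1881 final; after 16 hr at 37C, ONE-Glo is added and light output recorded.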
compound,measurement,setting,value
CCc1cccc(CC)c1,max response,[1],23.9%
same,Potency,[2],inactive
same,Potency,[3],inactive
same,Potency,[4],inactive
same,Potency,[5],inactive
same,Potency,[6],inactive
same,Potency,[7],inactive
same,Potency,[8],inactive
same,Potency,[9],inactive
same,Potency,[10],inactive
same,Potency,[11],inactive
same,Potency,[12],inactive
same,Potency,[13],inactive
same,Potency,[14],inactive
same,Potency,[15],inactive
same,Potency,[16],inactive
same,Potency,[17],inactive
same,Potency,[18],inactive
same,Potency,[19],inactive
same,Potency,[20],inactive
N#CCCOCCC#N,max response,[1],2.28%
same,Potency,[2],inactive
same,Potency,[3],inactive
same,Potency,[4],inactive
same,Potency,[5],inactive
same,Potency,[6],inactive
same,Potency,[7],inactive
same,Potency,[8],inactive
same,Potency,[9],inactive
same,Potency,[10],inactive
same,Potency,[11],inactive
same,Potency,[12],inactive
same,Potency,[13],inactive
same,Potency,[14],inactive
same,Potency,[15],inactive
same,Potency,[16],inactive
same,Potency,[17],inactive
same,Potency,[18],inactive
same,Potency,[19],inactive
same,Potency,[20],inactive
NC(=O)C1CO1 (configuration not stated),max response,[1],3.16%
same,Potency,[2],inactive
same,Potency,[3],inactive
same,Potency,[4],inactive
same,Potency,[5],inactive
same,Potency,[6],inactive
same,Potency,[7],inactive
same,Potency,[9],inactive
same,Potency,[10],inactive
same,Potency,[11],inactive
same,Potency,[12],inactive
same,Potency,[13],inactive
same,Potency,[14],inactive
same,Potency,[15],inactive
same,Potency,[16],inactive
same,Potency,[17],inactive
same,Potency,[18],inactive
same,Potency,[19],inactive
same,Potency,[20],inactive
C/C(=C\c1ccc(C(=O)O)cc1)c1ccc2c(c1)C(C)(C)CCC2(C)C,max response,[1],-17.3%
same,Potency,[2],inactive
same,Potency,[3],inactive
same,Potency,[4],inactive
same,Potency,[5],inactive
same,Potency,[6],inactive
same,Potency,[7],inactive
same,Potency,[9],inactive
same,Potency,[10],inactive
same,Potency,[11],inactive
same,Potency,[12],inactive
same,Potency,[13],inactive
same,Potency,[14],inactive
same,Potency,[15],inactive
same,Potency,[16],inactive
same,Potency,[17],inactive
same,Potency,[18],inactive
same,Potency,[19],inactive
CC(Cc1ccc(O)c(O)c1)C(C)Cc1ccc(O)c(O)c1 (configuration not stated),Potency,[1],38.9 µM (active)
same,Potency,[2],inactive
same,Potency,[3],49 µM (active)
same,Potency,[4],49 µM (active)
same,Potency,[5],49 µM (active)
same,Potency,[6],43.6 µM (active)
same,Potency,[7],inactive
same,Potency,[8],inactive
same,Potency,[9],inactive
same,Potency,[11],inactive
same,Potency,[12],43.6 µM (active)
same,Potency,[13],34.7 µM (active)
same,Potency,[14],43.6 µM (active)
same,Potency,[15],inactive
same,Potency,[16],inactive
same,Potency,[18],inactive
same,Potency,[19],inactive
Cc1ccc2nc(-c3ccc(N)cc3)sc2c1S(=O)(=O)O,max response,[1],-21.6%
same,Potency,[2],inactive
same,Potency,[3],inactive
same,Potency,[4],inactive
same,Potency,[5],inactive
same,Potency,[6],inactive
same,Potency,[7],inactive
same,Potency,[9],inactive
same,Potency,[10],inactive
same,Potency,[11],inactive
same,Potency,[12],inactive
same,Potency,[13],inactive
same,Potency,[14],inactive
same,Potency,[15],inactive
same,Potency,[16],inactive
same,Potency,[17],inactive
same,Potency,[18],inactive
same,Potency,[19],inactive
same,Potency,[20],inactive
CN(C)CCOc1ccc(/C(=C(/CCCl)c2ccccc2)c2ccccc2)cc1,Potency,[1],40.9 µM (active)
same,Potency,[2],45.8 µM (active)
same,Potency,[3],32.5 µM (active)
same,Potency,[4],40.9 µM (active)
same,Potency,[5],32.5 µM (active)
same,Potency,[6],32.5 µM (active)
same,Potency,[7],inactive
same,Potency,[9],inactive
same,Potency,[10],32.5 µM (active)
same,Potency,[11],45.8 µM (active)
same,Potency,[12],40.9 µM (active)
same,Potency,[13],40.9 µM (active)
same,Potency,[14],40.9 µM (active)
same,Potency,[15],45.8 µM (active)
same,Potency,[16],inactive
same,Potency,[17],36.4 µM (active)
same,Potency,[18],inactive
O=C(O)C[C@H](O)C[C@H](O)/C=C/c1c(C2CC2)nc2ccccc2c1-c1ccc(F)cc1,max response,[1],-20.4%
same,activity change,[2],"1.41% [at 15.8 µM, stronger effect = higher value]"
same,cytotoxicity increase,[3],7.91% [at 15.8 µM]
same,"activity change, negative = cytotoxic",[4],-27.7% [at 15.8 µM]
same,Potency,[5],2.61 µM (active)
same,Potency,[6],2.61 µM (active)
same,"activity change, negative = cytotoxicity",[7],8.78% [at 15.8 µM]
same,cytotoxicity,[9],0.628% [at 15.8 µM]
same,Potency,[10],2.61 µM (active)
same,cytotoxicity increase,[11],-1.19% [at 15.8 µM]
same,"activity change, negative = cytotoxic",[12],0.557% [at 15.8 µM]
same,"activity change, negative = cytotoxicity",[13],-0.416% [at 15.8 µM]
same,"activity change, negative = cytotoxicity",[14],5.42% [at 15.8 µM]
same,activity change,[15],"2.31% [at 15.8 µM, stronger effect = higher value]"
same,"activity change, negative = cytotoxicity",[16],-0.353% [at 15.8 µM]
same,cytotoxicity increase,[17],-9.83% [at 15.8 µM]
same,"activity change, negative = cytotoxicity",[18],6.55% [at 19 µM]
same,"viability change, negative = cytotoxic",[19],-6.18% [at 19 µM]
same,"activity, negative = inhibition",[20],31.2% [at 19 µM]
CCC(O)CO (configuration not stated),max response,[1],-1.31%
same,Potency,[2],inactive
same,Potency,[3],inactive
same,Potency,[4],inactive
same,Potency,[5],inactive
same,Potency,[6],inactive
same,Potency,[7],inactive
same,Potency,[9],inactive
same,Potency,[10],inactive
same,Potency,[11],inactive
same,Potency,[12],inactive
same,Potency,[13],inactive
same,Potency,[14],inactive
same,Potency,[15],inactive
same,Potency,[16],inactive
same,Potency,[18],inactive
same,Potency,[19],inactive
same,Potency,[20],inactive
CCn1c2ccccc2c2ccccc21,max response,[1],-15.2%
same,Potency,[2],inactive
same,Potency,[3],inactive
same,Potency,[4],inactive
same,Potency,[5],inactive
same,Potency,[6],inactive
same,Potency,[7],inactive
same,Potency,[8],inactive
same,Potency,[9],inactive
same,Potency,[10],inactive
same,Potency,[11],inactive
same,Potency,[12],inactive
same,Potency,[13],inactive
same,Potency,[15],inactive
same,Potency,[16],inactive
same,Potency,[17],inactive
same,Potency,[18],inactive
same,Potency,[19],inactive
Cn1ccnc1,max response,[1],9.06%
same,Potency,[2],inactive
same,Potency,[3],inactive
same,Potency,[4],inactive
same,Potency,[5],inactive
same,Potency,[6],inactive
same,Potency,[7],inactive
same,Potency,[9],inactive
same,Potency,[10],inactive
same,Potency,[11],inactive
same,Potency,[12],inactive
same,Potency,[13],inactive
same,Potency,[14],inactive
same,Potency,[15],inactive
same,Potency,[16],inactive
same,Potency,[17],inactive
same,Potency,[18],inactive
same,Potency,[19],inactive
CCOC=C(C(=O)OCC)C(=O)OCC,max response,[1],-0.307%
same,Potency,[2],inactive
same,Potency,[3],inactive
same,Potency,[4],inactive
same,Potency,[5],inactive
same,Potency,[6],inactive
same,Potency,[7],inactive
same,Potency,[9],inactive
same,Potency,[10],inactive
same,Potency,[11],inactive
same,Potency,[12],inactive
same,Potency,[13],inactive
same,Potency,[14],inactive
same,Potency,[15],inactive
same,Potency,[16],inactive
same,Potency,[17],inactive
same,Potency,[18],inactive
same,Potency,[19],inactive
same,Potency,[20],inactive
